Assay results published in publication PMC5700166.
Where a chain is given by its changes, count along the chain named.

Target: T1, GST-Ap-NF-kB RHD (Exaiptasia pallida (Aiptasia), UniProt A0A913YAJ5 2-422)
T1 sequence: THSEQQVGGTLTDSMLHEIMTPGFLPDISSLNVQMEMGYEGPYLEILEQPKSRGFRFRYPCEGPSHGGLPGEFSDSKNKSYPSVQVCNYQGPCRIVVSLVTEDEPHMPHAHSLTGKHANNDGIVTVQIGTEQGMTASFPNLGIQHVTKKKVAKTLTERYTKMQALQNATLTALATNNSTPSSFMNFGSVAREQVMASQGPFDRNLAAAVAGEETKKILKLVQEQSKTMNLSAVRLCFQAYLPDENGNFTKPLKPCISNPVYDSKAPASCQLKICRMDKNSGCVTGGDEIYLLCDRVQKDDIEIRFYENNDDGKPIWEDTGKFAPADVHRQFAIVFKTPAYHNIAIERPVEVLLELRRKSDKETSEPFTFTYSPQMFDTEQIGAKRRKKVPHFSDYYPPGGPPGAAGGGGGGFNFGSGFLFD
Test: protein-binding microarray (PBM); PBM: ~300 nM protein, 6 mM HEPES pH 7.8, 80 mM KCl, 0.5 mM EDTA, 0.5 mM EGTA, 6% glycerol, 35 ng/ul poly-dIdC, 1% milk, 1 h, room temperature; Ap Aiptasia and Nv Nematostella (sea anemones) / Co Capsaspora / Aq Amphimedon (sponge) / Dm Drosophila / Hu human; RHD is the Rel homology domain; high values mean tight binding
Details: dsDNA, one strand shown

Sequence | binding signal [z-score]
CCGATTAACATCAGGGGGGGTAATGATGTTAATCGGGTCTTGATTCGCTTGACGCTGCTG | 4.27
CCGATTAACATCACGGTGTTTCCTGATGTTAATCGGGTCTTGATTCGCTTGACGCTGCTG | 1.53
CCGATTAACATCACGGGAAGCCCTGATGTTAATCGGGTCTTGATTCGCTTGACGCTGCTG | 2.49

Target: T2, GST-Nv-NF-kB (Cys allele) (Nematostella vectensis, UniProt E5G601 2-411)
T2 sequence: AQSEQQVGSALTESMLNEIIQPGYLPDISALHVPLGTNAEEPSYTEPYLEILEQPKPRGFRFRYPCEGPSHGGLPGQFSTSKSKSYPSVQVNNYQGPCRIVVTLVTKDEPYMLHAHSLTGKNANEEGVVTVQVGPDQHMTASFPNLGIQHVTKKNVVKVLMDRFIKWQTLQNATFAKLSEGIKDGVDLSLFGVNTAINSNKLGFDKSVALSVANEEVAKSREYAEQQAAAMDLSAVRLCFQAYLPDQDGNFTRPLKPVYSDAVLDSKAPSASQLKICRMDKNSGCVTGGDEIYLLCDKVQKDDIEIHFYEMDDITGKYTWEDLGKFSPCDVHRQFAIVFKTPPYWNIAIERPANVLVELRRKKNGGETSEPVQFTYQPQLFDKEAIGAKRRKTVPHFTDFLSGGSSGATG
Test: as above
Details: dsDNA, one strand shown

Sequence | binding signal [z-score]
CCGATTAACATCAAAGAGCCCCCTGATGTTAATCGGGTCTTGATTCGCTTGACGCTGCTG | 4.16
CCGATTAACATCAGAAATGCCCCTGATGTTAATCGGGTCTTGATTCGCTTGACGCTGCTG | 5.61
CCGATTAACATCAAGGGGGATACTGATGTTAATCGGGTCTTGATTCGCTTGACGCTGCTG | 4.59
CCGATTAACATCAAAAGCCCCCATGATGTTAATCGGGTCTTGATTCGCTTGACGCTGCTG | 6.19
CCGATTAACATCAAACCACCCCCTGATGTTAATCGGGTCTTGATTCGCTTGACGCTGCTG | 3.14
CCGATTAACATCAGGACCTTCCCTGATGTTAATCGGGTCTTGATTCGCTTGACGCTGCTG | 2.66
CCGATTAACATCAGAAAATCACCTGATGTTAATCGGGTCTTGATTCGCTTGACGCTGCTG | 3.28
CCGATTAACATCAGGGCCTTTTGTGATGTTAATCGGGTCTTGATTCGCTTGACGCTGCTG | 1.14
CCGATTAACATCAATCCACCCCCTGATGTTAATCGGGTCTTGATTCGCTTGACGCTGCTG | 3.33
CCGATTAACATCAGGCGAACCCCTGATGTTAATCGGGTCTTGATTCGCTTGACGCTGCTG | 1.1
CCGATTAACATCAGGGAAACTTATGATGTTAATCGGGTCTTGATTCGCTTGACGCTGCTG | 6.28
CCGATTAACATCAGATAAACCCCTGATGTTAATCGGGTCTTGATTCGCTTGACGCTGCTG | 4.29
CCGATTAACATCAGGACATACCCTGATGTTAATCGGGTCTTGATTCGCTTGACGCTGCTG | 2.84
CCGATTAACATCAGGGGCTTCCATGATGTTAATCGGGTCTTGATTCGCTTGACGCTGCTG | 4.89
CCGATTAACATCAGGACTGCCCCTGATGTTAATCGGGTCTTGATTCGCTTGACGCTGCTG | 4.13
CCGATTAACATCAGGAAATACCCTGATGTTAATCGGGTCTTGATTCGCTTGACGCTGCTG | 8.7
CCGATTAACATCAGGAAGATCCCTGATGTTAATCGGGTCTTGATTCGCTTGACGCTGCTG | 1.84
CCGATTAACATCAGGGAGTGCCCTGATGTTAATCGGGTCTTGATTCGCTTGACGCTGCTG | 2.18
CCGATTAACATCAGGATATCCCCTGATGTTAATCGGGTCTTGATTCGCTTGACGCTGCTG | 7.01
CCGATTAACATCAAAAAATCACCTGATGTTAATCGGGTCTTGATTCGCTTGACGCTGCTG | 4.37
CCGATTAACATCAAGGGAATTCCTGATGTTAATCGGGTCTTGATTCGCTTGACGCTGCTG | 8.71
CCGATTAACATCAGAAAAACACCTGATGTTAATCGGGTCTTGATTCGCTTGACGCTGCTG | 3.55
CCGATTAACATCAGGTGTTTCCATGATGTTAATCGGGTCTTGATTCGCTTGACGCTGCTG | 1.06
CCGATTAACATCACGGGCTTCCCTGATGTTAATCGGGTCTTGATTCGCTTGACGCTGCTG | 2
CCGATTAACATCAAATAAGCCCCTGATGTTAATCGGGTCTTGATTCGCTTGACGCTGCTG | 5.54
CCGATTAACATCAACTATCCCCCTGATGTTAATCGGGTCTTGATTCGCTTGACGCTGCTG | 4.03
CCGATTAACATCAGGAAAGGCCCTGATGTTAATCGGGTCTTGATTCGCTTGACGCTGCTG | 2.62
CCGATTAACATCAAAAAAACACCTGATGTTAATCGGGTCTTGATTCGCTTGACGCTGCTG | 4.03
CCGATTAACATCACGGTGTTTCCTGATGTTAATCGGGTCTTGATTCGCTTGACGCTGCTG | 1.22
CCGATTAACATCACGGGAAGCCCTGATGTTAATCGGGTCTTGATTCGCTTGACGCTGCTG | 1.91

Target: T3, GST-Nv-NF-kB (Ser allele) (Nematostella vectensis, UniProt A7UNT2 2-411)
T3 sequence: T2 sequence with Q21R, C66S, S207N, E215Q, V217A, E225K, A268E, D399E
Test: as above
Details: dsDNA, one strand shown

Sequence | binding signal [z-score]
CCGATTAACATCAATTCCCCCCGTGATGTTAATCGGGTCTTGATTCGCTTGACGCTGCTG | 6.61
CCGATTAACATCAGGGGTAGAACTGATGTTAATCGGGTCTTGATTCGCTTGACGCTGCTG | 1.11
CCGATTAACATCACCCGGGTAAATGATGTTAATCGGGTCTTGATTCGCTTGACGCTGCTG | 1.15
CCGATTAACATCACCCTCGAGGGTGATGTTAATCGGGTCTTGATTCGCTTGACGCTGCTG | 1.78
CCGATTAACATCACGGAAACACCTGATGTTAATCGGGTCTTGATTCGCTTGACGCTGCTG | 1.16
CCGATTAACATCAAATCCCCCCCTGATGTTAATCGGGTCTTGATTCGCTTGACGCTGCTG | 9
CCGATTAACATCAAGGGGGGGACTGATGTTAATCGGGTCTTGATTCGCTTGACGCTGCTG | 4.24
CCGATTAACATCACGGAAATACCTGATGTTAATCGGGTCTTGATTCGCTTGACGCTGCTG | 1.39
CCGATTAACATCAGGGGGGGTAATGATGTTAATCGGGTCTTGATTCGCTTGACGCTGCTG | 3.94
